Measurements: ChEMBL document CHEMBL4888484, “Replenishing the malaria drug discovery pipeline: Screening and hit evaluation of the MMV Hit Generation Library 1 (HGL1) against asexual blood stage Plasmodium falciparum ,using a nano luciferase reporter read-out” (2022)
Hit rate of the full screen: of about 4,800 compounds, about 420 (8.8%) showed an effect of 50% or more. The sample as a whole holds a higher share of strong results than the screen did.

system: Plasmodium falciparum; test: Confirmatory screen in NF54 nanoGlo assay, in single point, at 2uM, 72h; format: functional, Erythrocyte; conditions: timepoint 72 hour

SMILES | % Inhibition
CC1CC1NC(=O)C(NS(C)(=O)=O)C(C)(C)C (stereo not given) | 8%
Cc1ccc(CC[C@H]2Nc3ccccc3C(c3ccccc3)(c3ccccc3)O2)o1 | 74%
CN1CCN(c2nc(-c3cccc(C(F)(F)F)c3)nc3c2cnn3Cc2ccccc2)CC1 | -4%
Cc1[nH]ccc(=O)c1Cc1c(Cl)cccc1Cl | -16%
COc1cc(C(=O)Nc2ccc3sc(NC(=O)c4cc(OC)c(OC)c(OC)c4)nc3n2)cc(OC)c1OC | 56%
c1ccc2c[n+](Cc3ccc4ccccc4n3)ccc2c1 | 50%
Cc1c(C2CC2)n[nH]c1NC(=O)C1CC1c1ccccc1 (stereo not given) | -1%
Cc1ccccc1-c1nc2cc(NS(=O)(=O)c3ccccc3)ccc2o1 | 2%
COc1ccc(-c2cc(C(F)(F)F)nc(-n3nc(-c4cccc(OC)c4)c(Cl)c3-c3cccc(OC)c3)n2)cc1 | 84%
Cc1cc2nc(C)c3c(n2n1)N(Cc1ccccc1Cl)CC3 | -2%
O=C(Cc1ccccc1)Nc1cccc2c1C(=O)N(c1ccccc1)C2=O | -14%
O=C(NCCCN1CCOCC1)c1ccc(-c2cnc(NC3CCCCC3)nc2)cc1 | -8%
COc1ccc(C(=O)N2CC(C(=O)O)CCC2c2ccccc2)cc1 (stereo not given) | 3%
Cc1ccc(-c2cc(C(=O)Nc3nnc(C(C)C)s3)no2)cc1F | 39%
CC(C)c1nc(C(=O)Nc2[nH]c(=O)ncc2F)cs1 | 92%
CCOc1cc(-c2cc(-c3ccccc3O)nc3ccc4ccccc4c23)cc(Br)c1O | 91%
CC(C)Oc1cccnc1C(=O)N(C)c1cnn(C)c1 | -5%
Cc1c(NC(=O)CC(C)(C)CC(=O)N2CCN(c3ccccc3F)CC2)c(=O)n(-c2ccccc2)n1C | 2%
CC(C)c1nc(CN(C)[C@@H](C)C(=O)Nc2nccs2)cs1 | 22%
CCOc1ccc(NC(=O)c2cnc(N(Cc3ccccc3)C(C)C)nc2N)cc1 | -15%
Cn1ccnc1C1CC(NC(=O)c2cc3c(s2)CCC3)CCO1 (stereo not given) | 0%
CCOC(=O)c1ncn(C2CCCCC2)c1N | 1%
Cc1nc(-c2ccc(C(F)(F)F)cc2)nc(N2CCN(C(=O)c3cc(C(F)(F)F)cc(C(F)(F)F)c3)CC2)c1C(C)C | -2%
Cn1ccc(NC(=O)c2n[nH]c3ccccc23)n1 | -12%
CCn1nccc1C(=O)N1CC[C@H](CC(=O)NCc2ccncc2)C1 | -6%

SMILES | % Inhibition
CN(Cc1cc(C(F)(F)F)ccc1Cl)[C@H]1CCc2nn(C)c(=O)n2CC1 | -8%
COc1cc(C)c2[nH]c3c(c(=O)c2c1)CN(CC(=O)Nc1ccc(C)c(F)c1)CC3 | 0%
CC(C)(C)NC(=O)N[C@H]1COc2c1ccc(Cl)c2Cl | -3%
Cn1nnnc1NC/C=C/c1ccccc1 | -4%
Cc1cc(Br)ccc1N1CC[C@@H](C(=O)NC2CC2)C1=O | 2%
COCCN(c1ccncc1)S(C)(=O)=O | 6%
CCC(C)(C)c1ccc(OCC(=O)Nc2cccc(C(=O)CC(=O)Nc3ccc(Oc4ccccc4)cc3)c2)c(C(C)(C)CC)c1 | -4%
CN(Cc1ccccc1)c1nc2ncn(CC(=O)NC3CCCCC3)c(=O)c2s1 | -17%
COc1ccc(CNC(=O)Cn2c(=O)n(Cc3cccc(OC)c3)c(=O)c3sccc32)cc1 | 1%
Fc1ccc(COc2cccc(CNCCN3CCOCC3)c2)cc1 | -8%
N#Cc1ccc(CNc2ccccc2OCC(F)F)o1 | -10%
CCc1nn(C)cc1CN(Cc1cccc(O)c1)C1CCC(O)CC1 (stereo not given) | -3%
CCCCC[C@H](C)NC(=O)CCC(=O)Nc1cccnc1 | -11%
Cc1cc(C)cc(NC(=O)CCn2c(=O)cc(C(F)(F)F)c3cn(C(C)C)nc32)c1 | -14%
Cc1ccc(Cc2nc(N3CCCN(C(=O)CCc4ccccc4)CC3)c3cnn(-c4ccccc4)c3n2)cc1 | 1%
COc1cccc(CNCc2ccccc2)c1OCc1ccccc1Cl | -1%
O=C(COc1ccc(Cl)cc1)n1c2ccccc2c2ccccc21 | -3%
Cc1nc2ccccc2n1CCC(=O)N1CCN(Cc2ccc3c(c2)OCO3)CC1 | 2%
CN(C(=O)C1C(C(=O)O)C1(C)C)c1ccccc1OC(F)F (stereo not given) | -2%
COCCCn1c(NS(=O)(=O)c2ccccc2)c(S(=O)(=O)c2ccc(C)cc2)c2nc3ccccc3nc21 | 61%
O=C(Nc1nc(Cc2ccccc2)cs1)C1CCOCC1 | 2%
COc1cccc(-c2nc3n(c2C(=O)Nc2cccc(Cl)c2)CCS3(=O)=O)c1 | -3%
CC(C)c1cc(=O)[nH]c(-n2nc(C3CC3)cc2NC(=O)Cc2ccc(Cl)cc2)n1 | 69%
CCN(CC)CCCNC(=O)[C@H]1CCCN(c2nc3ccccc3n(Cc3ccccc3)c2=O)C1 | 0%
Cc1nc2sc(C(=O)Nc3ccc4ccccc4c3)c(N)c2c(C)c1C | 2%

SMILES | % Inhibition
COc1ccc(N2CCN(Cc3cc(-c4ccc(Cl)cc4)no3)CC2)cc1 | -22%
COc1cccc(N2CCN(C3=NC(=O)[C@@H](C#N)C4(CCCC4)N3)CC2)c1 | 2%
COc1cc(C(=O)Nc2[nH]c(=O)ncc2F)ccc1Cl | 81%
Cc1nn(C)c(Cl)c1CNCc1ccc(N2CCCCC2)nc1 | -10%
CCC(C)(CC)[C@@](O)(C#CC[N+]1(Cc2ccccc2Cl)CCCCC1)c1ccccc1 | 4%
N#CC1(C#N)C(c2ccc(Cl)cc2)C1(C#N)C#N | 11%
COc1ccc(S(=O)(=O)N2CCC(c3cc(N)on3)CC2)cc1Cl | 46%
Cc1cnc(C(=O)N2CCC[C@H]2c2nc(C3CCOCC3)no2)cn1 | 0%
Cc1ccc(Cl)c2ccc(NC(=O)CCNC(N)=O)nc12 | 0%
Cc1ccc(OCCNc2cc([C@H]3C[C@H](N)C3)nc(C3CC3)n2)cc1C | 31%
Cc1cc(=O)n(CC(=O)Nc2ccc(Cl)c(C(F)(F)F)c2)c(-c2ccc(F)cc2)n1 | -6%
Cc1ccc(OCCCOc2ccc(CO)nc2)cc1C | 3%
CC1(C)C(=O)NCCN1C(=O)c1cccc2ccccc12 | 5%
COc1cc2c(cc1OC)C(Nc1cc(C)ccc1C)=NC(C)(C)C2 | -7%
CCCC1(c2ccncc2)CC(C)OC1=O (stereo not given) | -1%
Cc1cc(S(=O)(=O)NC(=O)CCC(C)C)c(C)o1 | -7%
Cc1cc(C(=O)N(CCN(C)C)c2ccccc2)c(C)s1 | -1%
Cc1csc([C@@H](C#N)C(=O)c2ccncc2)n1 | -11%
CNC(=O)c1cc(Br)cnc1NC | 3%
CC(C)(C)OC(=O)NCc1ccccc1O | 1%
O=c1[nH]c2nc(N3CCC(N4CCCCC4)CC3)ncc2c(=O)n1-c1ccc2c(c1)OCO2 | -9%
O=C1NC(=O)C2(CCN(C(=O)C3CC4CCC3C4)CC2)N1 (stereo not given) | -7%
CN(c1ncc(S(=O)(=O)c2ccccc2)c(N)n1)C1CCCCC1 | -9%
c1ccc(C2=NN(c3ccc(-c4cc(-c5ccccc5)[n+](-c5ccccc5)c(-c5ccccc5)c4)cc3)[C@H](c3ccccc3)C2)cc1 | 94%
CCn1cnnc1C1CCN([C@@H](C)C(=O)Nc2ccccc2C)CC1 | -7%

SMILES | % Inhibition
Cc1onc(C(=O)N2CCC3(CC2)CC[C@]3(C)O)c1Cn1cccn1 | -6%
Cc1ccc(C(=O)N2CC(C)CC(C)C2)cc1NCc1ncc[nH]1 (stereo not given) | 8%
Cc1ccccc1S(=O)(=O)c1cc2cc(Br)cc(Br)c2nc1N | 0%
Cc1ccc([C@@H]2c3cccn3CCCN2Cc2cccs2)cc1C | 10%
COc1ccc2cc3n(c2c1)C[C@](C(=O)NC1CCCCCC1)(c1ccccc1)N(Cc1ccccc1F)C3=O | -17%
CCCC[C@H](CC)C(=O)Nc1ccccc1C | 7%
N#CC1CCC(Nc2cnn(-c3ccncc3)c2)CC1 (stereo not given) | 5%
COc1ccc(CCc2nc(NC(=O)c3[nH]nc4c3CCC4)n[nH]2)cc1 | -1%
C[n+]1ccccc1/C=C/c1c[nH]c2ccccc12 | 90%
Cc1ccc(C(=O)N(Cc2cccc(F)c2)c2ccc(CC(=O)N[C@@H](C)c3ccccc3)cc2)cc1 | 81%
CCCN(CCC)CCN1C(=O)[C@@H]2C(C(=O)Nc3cc(Cl)cc(Cl)c3)[C@@H]3C=C[C@]2(O3)C1C(=O)NC1CCCCC1 (stereo not given in full) | -3%
Cn1c(N2CCN(Cc3ccc4c(c3)OCO4)CC2)cc(=O)n(C)c1=O | -12%
CNc1nc(C)cc(C(=O)Nc2ccc(Cl)cc2NC(C)=O)n1 | 2%
CCn1cc(-c2nc(-c3ccccc3C)no2)c(=O)c2cc(F)c(N3CCCCC3)cc21 | 47%
O=C(c1ccccc1)N1N=C(C(F)(F)F)C2CCCCCC21O (stereo not given) | -11%
CCn1cc(CN2C(=O)C3CCCCC3C2=O)c(C)n1 (stereo not given) | -3%
CC(C)n1nccc1NC(=O)c1c[nH]c2ccc(F)cc2c1=O | -1%
COc1cccc(Cn2nccc2NC(=O)C2CCOCC2)c1OC | -3%
CC[n+]1c(C)n(C2CCCCC2)c2ccc(C(=O)OC)cc21 | 0%
N#Cc1cccc(-c2n[nH]c3c2CN(c2ccc(-c4ccccc4)nn2)CC3)c1 | 85%
CN(Cc1ccc(F)cc1Cl)[C@H]1CCc2nnc(C3CCOCC3)n2CC1 | -13%
CN(C(=O)Cc1cc(Br)ccc1F)c1nncn1C | 9%
COc1ccc(NC(=O)c2cc(C3CC3)nc3onc(C4CC4)c23)cc1Cl | -3%
O=C(c1cc(-c2ccccc2)n[nH]1)N1CCC(N2CCc3sccc3C2)CC1 | 21%
COCCN1CCc2c(C)nc3c(-c4ccc(OC)c(OC)c4)cnn3c21 | 6%
